# The campaign covered roughly 310,000 compounds. About 1,200 (0.39%) were called active. No rule for the calls is given here. The list is a sample of the results. Results with a measured potency or affinity are listed apart.
# Molecular target: Large T antigen (Simian virus 40) (UniProt P03070)
# Assay: TAg ATPase/helicase activity blockers – biochemical (AID 1903)
# Conditions: SV40 large T antigen ATPase/helicase inhibition assay; at 20 µM; active compounds read high
# Large T antigen (Simian virus 40), sequence (P03070 whole entry, looked up): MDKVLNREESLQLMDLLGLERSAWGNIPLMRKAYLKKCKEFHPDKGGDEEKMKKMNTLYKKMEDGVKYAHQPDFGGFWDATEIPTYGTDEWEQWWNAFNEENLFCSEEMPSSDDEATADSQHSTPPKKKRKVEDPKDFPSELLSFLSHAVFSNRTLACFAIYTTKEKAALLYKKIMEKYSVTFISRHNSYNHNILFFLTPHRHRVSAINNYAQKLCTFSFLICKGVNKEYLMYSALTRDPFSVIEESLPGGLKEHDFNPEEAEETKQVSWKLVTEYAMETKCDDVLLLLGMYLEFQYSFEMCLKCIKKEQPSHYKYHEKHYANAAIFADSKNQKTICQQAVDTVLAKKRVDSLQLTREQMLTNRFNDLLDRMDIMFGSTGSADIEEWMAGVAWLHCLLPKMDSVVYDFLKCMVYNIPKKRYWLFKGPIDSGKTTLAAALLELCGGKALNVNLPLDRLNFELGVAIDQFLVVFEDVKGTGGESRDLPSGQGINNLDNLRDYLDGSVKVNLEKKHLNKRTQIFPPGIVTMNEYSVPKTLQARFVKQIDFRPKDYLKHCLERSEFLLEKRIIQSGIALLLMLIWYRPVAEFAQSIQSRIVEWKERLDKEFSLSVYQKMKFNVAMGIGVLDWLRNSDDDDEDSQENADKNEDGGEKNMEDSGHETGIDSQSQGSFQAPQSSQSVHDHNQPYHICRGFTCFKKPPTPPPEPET
row,SMILES,inhibition
1,O=[N+]([O-])c1ccc(N2CCN(c3ccccn3)CC2)c(Cl)c1,9.91% (inactive)
2,O=C(CSc1nnc(-c2ccco2)c(-c2ccco2)n1)c1ccccc1,-0.39% (inactive)
3,CSc1nnc(-c2ccco2)c(-c2ccco2)n1,54.2% (inactive)
4,COc1ccc(-n2nnnc2SCC(=O)NCCc2ccccc2)cc1OC,5.41% (inactive)
5,Cc1cccc(-c2noc(CNC(=O)c3ccc4c(c3)OCO4)n2)c1,9.48% (inactive)
6,CC(CCc1ccccc1)NC(=O)CCc1cn(C)c2ccccc12 (stereo unspecified),8.16% (inactive)
7,CCCCC(CC)CNC(=O)c1cccs1 (stereo unspecified),0.58% (inactive)
8,CCCCC(CC)CNC(=O)c1ncn[nH]1 (stereo unspecified),9.07% (inactive)
9,CC1(C)CN(c2ccc(N3CC(C)(C)C3=O)cc2)C1=O,7.74% (inactive)
10,CC1(C)CN(c2ccc(F)cc2)C1=O,10% (inactive)
11,Oc1ccc(N=Cc2ccc(OCc3ccccc3)cc2)cc1,15.6% (inactive)
12,COc1ccc(/C=N/N=C/c2ccc(OC)c(O)c2)cc1O,1.26% (inactive)
13,CC1CCCC(C)N1/N=C/c1ccc(O)c(O)c1 (stereo unspecified),32.1% (inactive)
14,Oc1ccc(/C=N/N=C/c2ccc(O)cc2)cc1,27.4% (inactive)
15,CCn1c(CNC(=O)c2ccco2)nnc1SCC(=O)Nc1ccc(Br)cc1F,3.84% (inactive)
16,CCN(CC)S(=O)(=O)c1ccc(Cl)c(NC(=O)COc2ccc(OC)cc2)c1,21.5% (inactive)
17,COc1ccccc1Cn1cccc1C=O,-6.2% (inactive)
18,Cc1ccc(CCNC(=O)C2CCC(=O)N2Cc2ccc(F)cc2)cc1 (stereo unspecified),8.48% (inactive)
19,C/C(=N\O)c1ccc2[nH]ccc2c1,8.8% (inactive)
20,CC(=O)Nc1ccc2[nH]ccc2c1,18.6% (inactive)
21,COc1cc(/C=N/NC(=O)C(=O)NCc2ccco2)cc(Cl)c1O,28.7% (inactive)
22,O=C(NCC1CCCO1)C(=O)N/N=C/c1ccc(O)c(Cl)c1 (stereo unspecified),30.4% (inactive)
23,COc1cccc(/C=N/NC(=O)CNC(=O)c2ccco2)c1O,23.9% (inactive)
24,COc1ccc(/C=N/NC(=S)NCC2CCCO2)cc1 (stereo unspecified),7.07% (inactive)
25,Oc1c(Br)cc(/C=N/NC(=S)NCC2CCCO2)cc1Br (stereo unspecified),27.3% (inactive)
26,COc1cc(/C=N/NC(=O)C(=O)NCC2CCCO2)cc(Cl)c1O (stereo unspecified),22.2% (inactive)

row,SMILES,inhibition
1,COc1cc(/C=N/NC(=O)C(=O)NCc2ccco2)cc(Br)c1O,29.1% (inactive)
2,O=C(CNC(=O)c1ccco1)N/N=C/c1ccc(O)c([N+](=O)[O-])c1,-0.16% (inactive)
3,COc1ccc(OC)c(S(=O)(=O)N2CCC(C(=O)NC3CCCC3)CC2)c1,8.53% (inactive)
4,NC(=O)CC(NC(=O)Cc1cccc2ccccc12)c1ccc(NC2CC3CCC2C3)c([N+](=O)[O-])c1 (stereo unspecified),17.8% (inactive)
5,O=C(CCn1c(=O)oc2ccccc21)N1CCN(c2ccc(F)cc2)CC1,2.5% (inactive)
6,COC(=O)C1=C(C)NC(=O)NC1c1ccco1 (stereo unspecified),8.25% (inactive)
7,C=CCOc1ccc(Oc2cc(C)nc(SC)n2)nn1,19.1% (inactive)
8,CCCOC(=O)c1cccc(NC(=O)C(C)(C)C)c1,-1.32% (inactive)
9,O=C(CNC(=S)N(Cc1ccccc1Cl)C1CCCC1)NCCN1CCOCC1,3.17% (inactive)
10,COc1cccc(O)c1CN1CCCC(C(=O)c2cccc(C(F)(F)F)c2)C1 (stereo unspecified),4.62% (inactive)
11,Cn1c(=O)c([N+](=O)[O-])c(NCC(O)c2ccccc2)c2ccccc21 (stereo unspecified),21.3% (inactive)
12,Cn1c(=O)[nH]c(=O)c2c1nc(CN1CCN(c3cccc(Cl)c3)CC1)n2CCc1ccccc1,1.29% (inactive)
13,COc1ccc(-c2c(C#N)c(N)n(N)c(=O)c2C#N)cc1Cl,3.3% (inactive)
14,COc1cccc(/C=C2\N=C3CCCCCN3C2=O)c1,13.8% (inactive)
15,COc1ccc(/C=C2/N=C3CCCCCN3C2=O)cc1,4.2% (inactive)
16,COc1ccc(/C=C2\N=C3CCCCCN3C2=O)cc1,3.96% (inactive)
17,COc1ccc(/C=C2/N=C3CCCCCN3C2=O)cc1OC,6.08% (inactive)
18,O=C1/C(=C/c2ccncc2)N=C2CCCCCN12,18.3% (inactive)
19,CN(C)c1ccc(/C=c2\sc3n(c2=O)CCCN=3)cc1,7.47% (inactive)
20,O=c1/c(=C/c2ccc(O)cc2)sc2n1CCCN=2,29.1% (inactive)
21,COc1ccc(/C=C2\N=C3CCCCCN3C2=O)cc1OC,13.5% (inactive)
22,CCC1Sc2ccc(S(=O)(=O)N3CCN(c4ccccc4)CC3)cc2NC1=O (stereo unspecified),-0.58% (inactive)
23,O=C1C(=O)N(CCS(=O)(=O)c2ccccc2)c2ccc(F)cc21,3.86% (inactive)
24,CN1CC(=O)N(CC(=O)Nc2cccc(S(=O)(=O)N3CCOCC3)c2)C1=O,4.06% (inactive)
25,CCCc1nnc(NC(=O)C(=O)NCCN(CC)CC)s1,0.4% (inactive)
26,COCCCNC(=O)COc1ccc(-c2nccc(-c3ccccn3)n2)cc1,4.04% (inactive)

row,SMILES,inhibition
1,C=CCn1c(SCC(=O)N2CCCC2)nc2c([nH]c3ccccc32)c1=O,5.61% (inactive)
2,CCCCn1c(SC(C)C(=O)c2ccc(OC)cc2)nc2cc(S(N)(=O)=O)ccc21 (stereo unspecified),17.9% (inactive)
3,COc1cc(OC)c(C(=O)N/N=C/c2ccoc2)cc1OC,13.6% (inactive)
4,O=[N+]([O-])c1ccccc1CNCCCCO,0.09% (inactive)
5,O=C(NCCC1=CCCCC1)c1ccc(Cl)c(S(=O)(=O)Nc2ccccc2)c1,-7.13% (inactive)
6,Cc1ccc(C)c(NC(=O)CN(C)C(=O)c2nn(C)c(=O)c3ccccc23)c1,6.79% (inactive)
7,CCOc1cc(/C=N/Nc2nnc(C)n2N)ccc1O,24.2% (inactive)
8,COc1ccc(/C=N/Nc2nc(Nc3ccccc3)nc(N3CCCCC3)n2)cc1OC,-16.1% (inactive)
9,COc1ccc(/C=N/Nc2ncnc(Cl)c2N)cc1OC,19% (inactive)
10,COc1ccc(/C=N/Nc2nc(N3CCCC3)nc(N3CCCC3)n2)cc1,-2.38% (inactive)
11,CCOc1ccc(/C=N/Nc2nc(N3CCCC3)nc(N3CCCC3)n2)cc1OC,-0.04% (inactive)
12,CCOc1cc(/C=N/Nc2nncc(-c3ccccc3)n2)ccc1O,8.31% (inactive)
13,COc1ccc(/C=N/Nc2nc(N3CCCCC3)nc(N3CCCCC3)n2)cc1[N+](=O)[O-],4.11% (inactive)
14,Nc1c(Cl)ncnc1N/N=C/c1cccc(O)c1,28.2% (inactive)
15,O=c1c(Cl)c(Nc2cccc(Cl)c2)cnn1-c1nc2ccccc2s1,-0.81% (inactive)
16,COCCCNC(=O)C(C)N1c2cccc3cccc(c23)S1(=O)=O (stereo unspecified),3.72% (inactive)
17,CCOC(=O)c1sc(=S)n(-c2ccc(OC)cc2)c1N,15.3% (inactive)
18,Cc1ccc(CN2CCN(CC(=O)NCCCN3CCN(c4ccc(F)cc4)CC3)C2=O)cc1,3.02% (inactive)
19,CCN1CCCC1CNC(=O)c1ccccc1Cl (stereo unspecified),-13.2% (inactive)
20,COc1cccc(NC(=O)Cn2cnc3c(oc4nc5c(cc43)CCCC5)c2=O)c1,4.45% (inactive)
21,CCNc1nc(NCC)nc(N/N=C/c2cc(OC)c(OC)c(OC)c2)n1,9.56% (inactive)
22,CCNc1nc(NCC)nc(N/N=C/c2ccc(O)c(O)c2)n1,6.9% (inactive)
23,OCc1ccccc1O[C@@H]1O[C@H](CO)[C@@H](O)[C@H](O)[C@H]1O,10.5% (inactive)
24,[C-]#[N+][C@H](O[C@@H]1O[C@H](CO)[C@@H](O)[C@H](O)[C@H]1O)c1ccccc1,13.8% (inactive)
25,C/C(=C1/SC(N2CCOCC2)=NC1=O)c1ccc(Br)cc1,-0.65% (inactive)
26,CC1CCCCC1NC(=O)C1CCN(S(=O)(=O)c2cccc3nonc23)CC1 (stereo unspecified),6.27% (inactive)

row,SMILES,inhibition
1,COc1cc(OC)c(OC)cc1/C=N/NC(=O)CC1C(=O)NN=C1C (stereo unspecified),8.13% (inactive)
2,COc1ccc(OC)c(/C=N/NC(=O)CC2C(=O)NN=C2C)c1 (stereo unspecified),8.18% (inactive)
3,CC1C(=O)NN=C1C(=O)N/N=C/c1cccs1 (stereo unspecified),30% (inactive)
4,COc1ccc(/C=N\NC(=O)C2=NNC(=O)C2C)cc1 (stereo unspecified),21.2% (inactive)
5,CCCCC(CCCCl)C(=O)Nc1ccccc1 (stereo unspecified),0.43% (inactive)
6,CCN1CCCC1CNC(=O)COc1cc(=O)n(C)c2ccccc12 (stereo unspecified),-0.09% (inactive)
7,CC(=O)C[C@H]1c2ccccc2S(=O)(=O)N1C1CCCC1,3.17% (inactive)
8,CC(C)CCN1CCN(Cc2cccc3cccnc23)CC1CCO (stereo unspecified),-6.36% (inactive)
9,CCN1CCN(C(=O)c2ccc(OCC(=O)Nc3ccc(F)cc3)c(OC)c2)CC1,4.11% (inactive)
10,O=C1c2ccccc2CN1c1ccccc1,5.42% (inactive)
11,COc1ccc(N2Cc3ccccc3C2=O)cc1,2.48% (inactive)
12,CCN(Cc1ccccc1)S(=O)(=O)c1ccc(OC)c2ncccc12,11.3% (inactive)
13,COc1cc(-c2noc(CCC(=O)NC3CCCCC3)n2)cc(OC)c1OC,25.3% (inactive)
14,CN(C)c1ccc(Cl)cc1N,1.86% (inactive)
15,COc1ccc(C(=O)c2ccc(OC)c(N)c2)cc1N,8.57% (inactive)
16,O=C(CCS(=O)(=O)c1ccc(F)cc1)N1CCN(c2ccccc2)CC1,18.3% (inactive)
17,CC(=C/c1ccc(C(C)C)cc1)/C=N/NC(=O)Cn1nc(C)cc1C,2.16% (inactive)
18,CC(=O)Nc1sc(NC(=O)c2ccccc2)nc1-c1cccs1,6.41% (inactive)
19,Nc1nc(-c2cccs2)c(CC(=O)O)s1,23.1% (inactive)
20,O=[N+]([O-])c1cccc(C2(O)COc3ccccc3O2)c1 (stereo unspecified),6.64% (inactive)
21,CCn1c(COc2ccccc2)nnc1SCC(=O)NC1CCCCC1,8.87% (inactive)
22,O=c1cc(CN2CCN(c3ccccc3)CC2)nc2scc(-c3ccccc3)n12,3.32% (inactive)
23,CCOC(=O)C1CCN(Cc2cc(=O)n3c(-c4ccccc4)csc3n2)CC1,2.57% (inactive)

# Source: PubChem BioAssay AID1903 (Southern Research Specialized Biocontainment Screening …, 2009)
